Results reported in publication PMC4552634, “A New Set of Chemical Starting Points with Plasmodium falciparum Transmission-Blocking Potential for Antimalarial Drug Discovery” (PLoS ONE, 2015).
Out of some 13,000 compounds screened, about 3,200 (25%) showed an effect of 50% or more. Some of the results follow.

Test system: P. falciparum stage V gametocytes
Design: BacTiter-Glo ATP luminescence viability of purified stage V gametocytes in 384-well plates, per cent inhibition versus DMSO
Settings: 48 h, 5 µM; inhibitor

Going from `Cc1cccc2nc(-c3ccc(-c4ccc(CN5CCN(c6cnccn6)CC5)cc4)s3)[nH]c12.O=C(O)C(F)(F)F` [TCMDC-133900] to `COc1ccc(CNCc2cccc(-c3ccc(-c4nc5ccccc5[nH]4)s3)c2)cc1.O=C(O)C(F)(F)F` [TCMDC-132733], the “% Inhibition” value falls from 28.24% to 7.28%.

First: COc1c(C(=O)NC2CCN(Cc3ccccc3)C2)cnc2ccccc12 (stereo not shown) [TCMDC-138996]
Second: O=C(Nc1ccnc2ccccc12)NC1CCN(CCc2ccccc2)CC1 [TCMDC-139687]
The “% Inhibition” value of the first is lower: -11.57% for the first, 38.02% for the second.

First: Cc1cc(C(=O)NC2CCN(CC3(c4ccccc4)CCCCC3)CC2)on1 [TCMDC-124832]
Second: Cc1cc(C(=O)NC2CCN(CC3(c4ccc(Cl)cc4)CCC3)CC2)on1 [TCMDC-124833]
The “% Inhibition” value of the first is lower: 67.12% for the first, 85.33% for the second.

Going from `COc1coc(C(=O)NC2CCN(CC3(c4ccc(Cl)cc4)CCC3)CC2)c1OC` [TCMDC-124835] to `O=C(CCc1ccco1)NC1CCN(CC2(c3ccc(Cl)cc3)CCC2)CC1` [TCMDC-124834], the “% Inhibition” value falls from 70.44% to 42.25%.

Going from `CC1CC1C(=O)NC1CCN(CC2(c3ccccc3)CCCCC2)CC1` (stereo not shown) [TCMDC-124831] to `O=C(C=Cc1ccc(Cl)c(Cl)c1)NC1CCN(CCc2ccccc2)CC1` [TCMDC-134274], the “% Inhibition” value falls from 61.7% to 3.334%.

Going from `CC(C)c1ccc(CN2CCC(NC(=O)c3ccc(-c4cccc(Cl)c4)s3)CC2)cc1` [TCMDC-134347] to `O=C(NC1CCN(Cc2ccccc2)CC1)c1cc(-c2ccncc2)c(-c2ccc(Cl)c(O)c2)o1` [TCMDC-135453], the “% Inhibition” value rises from -17.88% to 2.681%.

Going from `CS(=O)(=O)CCNCc1nc(-c2ccc3ncnc(Nc4ccc(OCc5cccc(F)c5)c(Cl)c4)c3c2)cs1` [TCMDC-138499] to `COc1cc(Nc2ccnc3cc(-c4ccncc4)ccc23)cc(OC)c1OC` [TCMDC-138293], the “% Inhibition” value falls from -12.17% to -25.86%.

Going from `Nc1ncc(-c2ccc3ncccc3c2)c(N)n1` [TCMDC-133421] to `CC(C)(CN)c1nc(-c2ccc(Cl)c(O)c2)c(-c2ccnc(N)n2)[nH]1` [TCMDC-141019], the “% Inhibition” value falls from 0.5405% to -19.39%.

Going from `CC(=O)Nc1ccc(CN2CCC(N(C)c3ccc(NC(=O)c4cccc(C)c4)cc3)CC2)cc1` [TCMDC-134985] to `COc1cccc(C2CCN(CCCCNC(=O)c3ccc(NC(=O)c4ccc(Cl)cc4)cc3)CC2)c1` [TCMDC-138312], the “% Inhibition” value rises from -13.81% to 21.15%.

Compared with `Cn1cccc1C(=O)Nc1cccc(-c2nn3ccccc3c2-c2ccnc(Nc3ccc4c(c3)OCCO4)n2)c1` [TCMDC-135663], `CCC(C)(C)NC(=O)C(c1cccc(OC)c1)N(C(=O)CNC(=O)c1cccs1)c1ccc2c(c1)OCCO2` (stereo not shown) [TCMDC-125637] is higher in “% Inhibition” value: -4.275% for the first, 1.141% for the second.

Going from `NC(=NCc1ccccc1)Nc1cccc(Cc2ccccc2)n1` [TCMDC-138951] to `N/C(=N\c1ncccn1)Nc1cccc(Cc2ccccc2)n1` [TCMDC-138948], the “% Inhibition” value falls from 107.9% to -9.706%.

Compared with `Cc1cccc(NC(=O)NCc2ccccc2)n1` [TCMDC-123843], `NC1=NC(c2ccccc2)N(OCc2ccccc2)C(N)=N1` (stereo not shown) [TCMDC-131586] is lower in “% Inhibition” value: 1.75% for the first, -5.605% for the second.

Compared with `CCN=C1NC2=C(CC(C(C)(C)C)CC2)C2(CCC(C(C)(C)C)CC2)S1` (stereo not shown) [TCMDC-131288], `C=CC[C@@H](C(=O)OCC)[C@@H]1[C@@H](N(CC=C)C(=O)OC(C)(C)C)CCN1C(=O)OCc1ccccc1` [TCMDC-132035] is lower in “% Inhibition” value: 95.02% for the first, 7.25% for the second.

Compared with `O=C(CSc1nccn1C1CCCC1)Nc1cc(C(F)(F)F)ccc1Cl` [TCMDC-125066], `O=C(CNCC1CCCCC1)Nc1cc(C(F)(F)F)ccc1Cl` [TCMDC-124505] is higher in “% Inhibition” value: 0.3827% for the first, 6.087% for the second.

Going from `COc1ccc(-c2nonc2NC(=O)c2ccc(C(C)(C)C)cc2)cc1OC` [TCMDC-125404] to `COc1ccc(-c2nonc2NC(=O)c2ccc(OC(C)C)cc2)cc1OC` [TCMDC-125130], the “% Inhibition” value rises from 42% to 61.65%.

Going from `CCCOc1ccc(C(=O)Nc2nonc2-c2ccc(OC)c(OC)c2)cc1` [TCMDC-125471] to `CCOc1ccc(C(=O)Nc2nonc2-c2ccc(OC)c(OC)c2)cc1` [TCMDC-125402], the “% Inhibition” value falls from 84.04% to 33.5%.

Compared with `C=CCOc1ccc(C(=O)Nc2nonc2-c2ccc(OC)c(OC)c2)cc1` [TCMDC-125178], `COc1cccc(C(=O)Nc2nonc2-c2ccc(OC)c(OC)c2)c1` [TCMDC-125403] is lower in “% Inhibition” value: 71.05% for the first, 43.85% for the second.

First: COc1ccc(C(=O)Nc2nonc2-c2ccc(OC)c(OC)c2)cc1Cl [TCMDC-125400]
Second: COc1ccc(-c2nonc2NC(=O)c2cccc(C)c2)cc1OC [TCMDC-125399]
The “% Inhibition” value of the first is lower: 30.18% for the first, 77.34% for the second.

Compared with `CCOc1ccc(-c2nonc2NC(=O)c2ccc(OC(C)C)cc2)cc1OCC` [TCMDC-125276], `COc1cc(C2CCN(CCCCNC(=O)c3ccc(NC(=O)c4ccc(Cl)c(Cl)c4)cc3)CC2)ccc1OC(C)C` [TCMDC-138286] is higher in “% Inhibition” value: 7.159% for the first, 111.4% for the second.

Compared with `CCN(CCCN1CCCCC1)c1cc(C)nc(Nc2cc(F)cc(F)c2)n1` [TCMDC-132450], `COc1ccc(N2CCN(c3nc(Nc4ccc(NC(C)=O)cc4)nc(N4CCCC4)n3)CC2)cc1` [TCMDC-123875] is lower in “% Inhibition” value: 49.02% for the first, -17.97% for the second.

Going from `O=C(OCc1ccccc1)N1CCc2c([nH]c3ccccc23)C1CCC(F)(F)F` (stereo not shown) [TCMDC-134555] to `O=S(=O)(c1cccc(Br)c1)N1CCCCC(c2ccc(C(F)(F)F)cc2)=N1` [TCMDC-134539], the “% Inhibition” value rises from -59.21% to -27.96%.

First: Oc1ccc(CCNc2nc(NCc3ccc4cc(Cl)ccc4c3)nc(N3CCNCC3)n2)cc1 [TCMDC-133782]
Second: CC(C)Cc1ccc(N2CCN(CCCCNC(=O)c3ccc(NC(=O)c4ccc(Cl)c(Cl)c4)cc3)CC2)cc1 [TCMDC-138251]
The “% Inhibition” value of the first is higher: -8.892% for the first, -11.88% for the second.

Compared with `COc1ccc(C2CCN(CCCCNC(=O)c3ccc(NC(=O)c4ccc(Cl)cc4)cc3)CC2)cc1Cl` [TCMDC-138366], `COc1ccc(C2CCC(NCCCCNC(=O)c3ccc(NC(=O)c4ccc(Cl)cc4)cc3)CC2)cc1` (stereo not shown) [TCMDC-138582] is lower in “% Inhibition” value: 81.78% for the first, 60.8% for the second.

Going from `COc1ccc(N2CCN(CCCCNC(=O)c3ccc(NC(=O)c4cc(C(F)(F)F)cc(C(F)(F)F)c4)cc3)CC2)c(OC)c1` [TCMDC-138227] to `CC(C)Cc1ccc(N2CCN(CCCCNC(=O)c3ccc(NC(=O)c4cc(C(F)(F)F)cc(C(F)(F)F)c4)cc3)CC2)cc1` [TCMDC-138252], the “% Inhibition” value falls from 7.888% to 6.749%.

First: COc1ccc2c(c1)CCCC2NCCCCNC(=O)c1ccc(NC(=O)c2ccc(Cl)cc2)cc1 (stereo not shown) [TCMDC-138690]
Second: COc1cc(C2CCN(CCCCNC(=O)c3ccc(NC(=O)c4cc(C(F)(F)F)cc(C(F)(F)F)c4)cc3)CC2)ccc1OC(C)C [TCMDC-138285]
The “% Inhibition” value of the first is lower: 6.749% for the first, 55.31% for the second.

Compared with `CCN(CC)c1ccccc1CNC(=O)c1cc(Cl)c(N)cc1OC` [TCMDC-131416], `CCN(CC)CCCC(C)Nc1ccnc2ccc(-c3ccccc3)cc12` (stereo not shown) [TCMDC-123952] is higher in “% Inhibition” value: 17.92% for the first, 41.59% for the second.

Compared with `C=C[C@H]1CN2CC[C@H]1C[C@@H]2[C@@H](O)c1ccnc2ccccc12` [TCMDC-123933], `O=C(C=Cc1ccc(Cl)c(Cl)c1)NCCCCCN1CCCC(CCCNS(=O)(=O)c2cccc3cccnc23)C1` (stereo not shown) [TCMDC-139594] is higher in “% Inhibition” value: 7.627% for the first, 96.79% for the second.

First: CCN(CC)CCCSc1ccc(-c2ccc(SCCCN(CC)CC)cc2)cc1 [TCMDC-131824]
Second: CC[C@H](NC(=O)c1ccc(NC(=O)OC(C)(C)C)cc1)C(=O)N[C@@H](CO)C(=O)NCCCCc1ccccc1 [TCMDC-137189]
The “% Inhibition” value of the first is higher: 99.62% for the first, 5.299% for the second.

Compared with `O=C(C=Cc1ccc(Cl)c(Cl)c1)NCCCCCN1CCCC(CCCNC(=O)c2cccs2)C1` (stereo not shown) [TCMDC-139576], `O=C(C=Cc1ccc(Cl)c(Cl)c1)NCCCCCN1CCCC(CCCNS(=O)(=O)c2cccc(C(F)(F)F)c2)C1` (stereo not shown) [TCMDC-139593] is higher in “% Inhibition” value: 12.1% for the first, 101.3% for the second.

First: O=C(/C=C/c1ccc(Cl)c(Cl)c1)NCCCCCN1CCC(NC(=O)Nc2cccc(C(F)(F)F)c2)CC1 [TCMDC-135724]
Second: O=C(C=Cc1ccc(Cl)c(Cl)c1)NCCCCCN1CCC(CCCNS(=O)(=O)c2cccc(C(F)(F)F)c2)CC1 [TCMDC-139591]
The “% Inhibition” value of the first is lower: -61.55% for the first, 107.6% for the second.

First: CN(C(=O)/C=C/c1cc(C(F)(F)F)ccc1F)C1CCN(CCCCCNC(=O)/C=C/c2ccc(Cl)c(Cl)c2)C1 (stereo not shown) [TCMDC-139997]
Second: O=C(/C=C/c1ccc(Cl)c(Cl)c1)NCCCCCN1CCCC(CNS(=O)(=O)c2cccc(C(F)(F)F)c2)C1 (stereo not shown) [TCMDC-139597]
The “% Inhibition” value of the first is lower: 27.91% for the first, 100.9% for the second.

Compared with `Cc1nc(-c2nc(NCc3ccc4c(c3)OCO4)ncc2-c2ccsc2)sc1C` [TCMDC-125358], `COc1ccc(C2=[N+]([O-])c3ccccc3C2=O)cc1` [TCMDC-123940] is lower in “% Inhibition” value: 15.74% for the first, -13.17% for the second.

Compared with `CCCc1cc(O)c2c3c(c(=O)oc2c1)CN(C)CC3` [TCMDC-124226], `O=C(O)c1cc(C(F)(F)F)co1` [TCMDC-124155] is higher in “% Inhibition” value: -5.24% for the first, -1.887% for the second.

In the case of `COc1cccc2cc(C(=O)N[C@@H](CC(C)C)C(=O)N[C@H](C=NN(C)C(=O)OC(C)(C)C)Cc3ccccc3)oc12` [TCMDC-136133], the “% Inhibition” value is reported as 30.7%.
